# Assay results from PubChem BioAssay (NCATS).
# Values joined by “and” are separate entries in the source; they are usually repeats but may differ in a detail not shown here. Equal values may be shown once. Results filed as inconclusive are left out. Active and inactive are the calls of the source. Unless noted, the call rests on the fitted dose curve; in most records, active means well fitted curve in the direction sought with a large enough effect; inconclusive means small, poorly fitted or top-dose-only effect, or another doubt; inactive means no such curve, though single readings can be large; an effect the other way counts as inactive or inconclusive.
# How the values were obtained:
# [1] = Quantitative High-Throughput drug screen in 47 multiple myeloma cell lines against the NCATS MIPE library collection: VP6_DJ cell viability assay (AID 1919867); further: nearly all actives have a fitted effect of over 40% in size; further: potency means the concentration at half of the fitted maximal effect
# Outline: (§1)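 Plated at 500 cells per well, myeloma lines received MIPE 4.0 compounds by pin tool. Following 48 h culture at 37 °C, CellTiter-Glo luminescence gave viability relative to DMSO and media-only controls.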
# [2] = Quantitative High-Throughput drug screen in 47 multiple myeloma cell lines against the NCATS MIPE library collection: UTMC2_PLB cell viability assay (AID 1919868); conditions: CellTiter-Glo ATP luminescence, 48 h; viability (% of DMSO control): at 45.8 µM (top of the series) unless noted; further: nearly all actives have a fitted effect of over 55% in size; further: potency means the concentration at half of the fitted maximal effect
# Outline: as §1
# [3] = Quantitative High-Throughput drug screen in 47 multiple myeloma cell lines against the NCATS MIPE library collection: PCM6_Riken cell viability assay (AID 1919870); further: nearly all actives have a fitted effect of over 30% in size; further: potency means the concentration at half of the fitted maximal effect
# Outline: as §1
# [4] = Quantitative High-Throughput drug screen in 47 multiple myeloma cell lines against the NCATS MIPE library collection: RPMI8226_ATCC cell viability assay (AID 1919871); further: nearly all actives have a fitted effect of over 30% in size; further: potency means the concentration at half of the fitted maximal effect
# Outline: as §1
# [5] = Quantitative High-Throughput drug screen in 47 multiple myeloma cell lines against the NCATS MIPE library collection: OPM2_DSMZ cell viability assay (AID 1919872); further: nearly all actives have a fitted effect of over 30% in size; further: potency means the concentration at half of the fitted maximal effect
# Outline: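 Myeloma cells (500 per well) were exposed to MIPE 4.0 compounds by pin transfer and incubated 48 hours at 37C, 5% CO2. Viability was read as ATP by CellTiter-Glo luminescence, normalised to DMSO (100%) and media-only (0%) wells.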
# [6] = Quantitative High-Throughput drug screen in 47 multiple myeloma cell lines against the NCATS MIPE library collection: KMS11_JCRBsus cell viability assay (AID 1919873); further: nearly all actives have a fitted effect of over 50% in size; further: potency means the concentration at half of the fitted maximal effect
# Outline: as §1
# [7] = Quantitative High-Throughput drug screen in 47 multiple myeloma cell lines against the NCATS MIPE library collection: KMS28BM_JCRB cell viability assay (AID 1919874); further: nearly all actives have a fitted effect of over 35% in size; further: potency means the concentration at half of the fitted maximal effect
# Outline: as §1
# [8] = qHTS drug screen for cell cycle checkpoint inhibitors in PARPi-resistant BRCA-mutant ovarian cancer cell lines. (AID 1963452; calls by dose curve); conditions: PEO1/OlaR viability, CellTiter-Glo luminescence, 96 h, stronger effect = lower value
# Outline: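 PEO1, PEO4 and PEO1/OlaR ovarian cancer cells, 600 per well, exposed 96 h at 37C to a dilution series. Viability read by CellTiter-Glo luminescence, normalized to DMSO and empty wells; activity summarized as Z-AUC.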
# [9] = Quantitative High-Throughput drug screen in 47 multiple myeloma cell lines against the NCATS MIPE library collection: PE2_PLB cell viability assay (AID 1919869); further: nearly all actives have a fitted effect of over 35% in size; further: potency means the concentration at half of the fitted maximal effect
# Outline: as §1
# [10] = qHTS for identification of novel therapeutic agents for treatment of microphthalmiaassociated transcription factor (MiT) renal cell carcinoma (RCC) (AID 1963991; calls by dose curve; further: potency means the concentration at half of the fitted maximal effect); conditions: CellTiter-Glo, 48 h; for z-score: stronger effect = lower value
# Outline: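 Three TFE3-fusion RCC cell lines (UOK109, UOK124, UOK145), 500 cells/well, were exposed to the 1912-compound MIPE 4.0 library for 48 hours at 37 C. Viability was read by CellTiter-Glo luminescence, normalised to DMSO (100%) and empty wells (0%), with 11-concentration curve fits.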
# [11] = qHTS profiling for inhibitors of Plasmodium falciparum proliferation (AID 504749);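 further: 0% = DMSO vehicle and full inhibition = artemisinin control; nearly all actives have a fitted effect of over 60% in size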; conditions: P. falciparum in erythrocytes, SYBR Green DNA, 72 h, at 28.7 µM (top of the series)
# Outline: (§2)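 Three-day growth assay of blood-stage parasites in erythrocytes (0.3% parasitemia, 2.5% hematocrit) at 37 C, 5% CO2, quantified by SYBR Green DNA staining after overnight detergent lysis.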
# 3D7 = assay: as above; conditions: P. falciparum in erythrocytes, SYBR Green DNA, 72 h; series mostly up to 28.7 µM
# Outline: as §2
# 7G8 = assay: as above; conditions: P. falciparum in erythrocytes, SYBR Green DNA, 72 h; series mostly up to 28.7 µM
# Outline: as §2
# AA1029 = assay: as above; conditions: P. falciparum in erythrocytes, SYBR Green DNA, 72 h; series mostly up to 28.7 µM
# Outline: as §2
# AS120 = assay: as above; conditions: P. falciparum in erythrocytes, SYBR Green DNA, 72 h; series mostly up to 28.7 µM
# Outline: as §2
# ATS189 = assay: as above; conditions: P. falciparum in erythrocytes, SYBR Green DNA, 72 h; series mostly up to 28.7 µM
# Outline: as §2
# ATS95 = assay: as above; conditions: P. falciparum in erythrocytes, SYBR Green DNA, 72 h; series mostly up to 28.7 µM
# Outline: as §2
# C2A = assay: as above; conditions: P. falciparum in erythrocytes, SYBR Green DNA, 72 h; series mostly up to 28.7 µM
# Outline: as §2
# CP185 = assay: as above; conditions: P. falciparum in erythrocytes, SYBR Green DNA, 72 h; series mostly up to 28.7 µM
# Outline: as §2
# [12] = measured here: PEO1 parental Z-AUC
# [13] = TFE3-RCC UOK109 viability, measured here: UOK109 Z-AUC
# [14] = TFE3-RCC viability, measured here: UOK124 Z-AUC
# [15] = TFE3-RCC viability, measured here: UOK145 Z-AUC
compound,measurement,setting,value
O=c1c2ccccc2nc2n1CCc1c-2[nH]c2ccccc12,Potency,[1],inactive
same,Potency,[2],inactive
same,Potency,[3],13.2 µM (active)
same,Potency,[4],inactive
same,Potency,[5],inactive
CNC(=O)c1ccc(-c2cnc3ncc(Cc4ccc5ncccc5c4)n3n2)cc1F,Potency,[1],inactive
same,Potency,[5],inactive
same,Potency,[6],inactive
same,Potency,[7],inactive
same,Z-AUC,[8],-0.273 (inactive)
same,Z-AUC,[8]; [12],1.03
same,Z-AUC,[8]; measured here: PEO4 Z-AUC,0.0538
CC(C)(O)CCc1ccc(OCc2cc(-c3cccc(OC(F)F)c3)c3ncccc3c2)cc1,Potency,[9],inactive
same,Potency,[3],inactive
same,Potency,[5],inactive
same,Potency,[6],inactive
same,Potency,[7],inactive
same,Z-AUC,[8],-0.38 (inactive)
same,Z-AUC,[8]; [12],0.116
same,Z-AUC,[8]; measured here: PEO4 Z-AUC,0.147
same,z-score,[10]; [13],0.14
same,z-score,[10]; [14],0.328
same,z-score,[10]; [15],0.0594
Cn1cc(-c2ccncc2)c(-c2ccc(OCc3ccc4ccccc4n3)cc2)n1,Potency,[1],5.26 µM (active)
same,Potency,[4],6.62 µM (active)
same,Potency,[6],8.33 µM (active)
same,Z-AUC,[8],0.205 (inactive)
same,Z-AUC,[8]; [12],-0.209
same,Z-AUC,[8]; measured here: PEO4 Z-AUC,0.0189
COc1cc2nccc(Oc3ccc(NC(=O)C4(C(=O)Nc5ccc(F)cc5)CC4)cc3)c2cc1OC,Potency,[1],3.72 µM (active)
same,Potency,[2],20.9 µM (active)
same,Potency,[3],2.96 µM (active)
same,Potency,[5],23.5 µM (active)
same,Potency,[6],20.9 µM (active)
same,Potency,[7],20.9 µM (active)
same,Z-AUC,[8],-0.0071 (inactive)
same,Z-AUC,[8]; [12],0.252
same,Z-AUC,[8]; measured here: PEO4 Z-AUC,-0.118
CCOC(=O)C1=C(C)NC2=C(C(=O)CC(C)(C)C2)C1c1ccc(-c2ccccc2)cc1 (stereo unspecified),Potency,[2],18.7 µM (active)
same,Potency,[9],20.9 µM (active)
same,Potency,[3],20.9 µM (active)
same,Potency,[4],23.5 µM (active)
same,Potency,[6],18.7 µM (active)
same,Z-AUC,[8],0.483 (inactive)
same,Z-AUC,[8]; [12],0.756
same,Z-AUC,[8]; measured here: PEO4 Z-AUC,0.977
CN(C)CC(C)(C)CNc1nn2c(-c3ccccc3)nnc2cc1C1CCC1,Potency,[1],10.5 µM (active)
same,Potency,[2],1.05 µM (active)
same,Potency,[9],11.8 µM (active)
same,Potency,[4],inactive
same,Potency,[5],inactive
same,Potency,[6],inactive
same,Z-AUC,[8],0.384 (inactive)
same,Z-AUC,[8]; [12],0.768
same,Z-AUC,[8]; measured here: PEO4 Z-AUC,0.988
CN1c2cc(O)c(N=NC(N)=O)cc2CC1S(=O)(=O)O (stereo unspecified),Potency,[1],inactive
same,Potency,[9],inactive
same,Potency,[3],inactive
same,Potency,[5],14.8 µM (active)
same,Potency,[6],inactive
same,Potency,[7],inactive
same,z-score,[10]; [13],0.359
same,z-score,[10]; [14],0.697
same,z-score,[10]; [15],0.51
same,"activity, negative = inhibition",[11]; parasite line A,-0.188% (inactive)
same,"activity, negative = inhibition",[11]; parasite line B,7.8% (inactive)
same,Potency,3D7,inactive
same,Potency,7G8,inactive
same,Potency,AA1029,inactive
same,Potency,AS120,inactive
same,Potency,ATS189,inactive
same,Potency,ATS95,inactive
same,Potency,C2A,inactive
same,Potency,CP185,inactive
Cc1c(C)n(Cc2ccc(-c3ccccc3C(=O)O)cc2)c2ccc(C(=O)N[C@@H](C)c3ccc([N+](=O)[O-])cc3)cc12,Potency,[2],20.9 µM (active)
same,Potency,[4],inactive
same,Potency,[5],inactive
same,Potency,[6],18.7 µM (active)
same,Z-AUC,[8],0.131 (inactive)
same,Z-AUC,[8]; [12],0.774
same,Z-AUC,[8]; measured here: PEO4 Z-AUC,0.226
CC(C)(C)c1cc(C(C)(C)C)c(NC(=O)c2c[nH]c3ccccc3c2=O)cc1O,Potency,[2],inactive
same,Potency,[3],inactive
same,Potency,[4],inactive
same,Potency,[5],inactive
same,Potency,[6],inactive
same,Potency,[7],inactive
same,Z-AUC,[8],1.31 (inactive)
same,Z-AUC,[8]; [12],1.35
same,Z-AUC,[8]; measured here: PEO4 Z-AUC,0.966
same,z-score,[10]; [13],0.938
same,z-score,[10]; [14],0.941
same,z-score,[10]; [15],0.665
O=c1[nH]c(=O)n(C2CCCO2)cc1F (stereo unspecified),Potency,[1],inactive
same,Potency,[2],inactive
same,Potency,[9],inactive
same,Potency,[3],inactive
same,Potency,[5],inactive
same,Potency,[6],inactive
same,Z-AUC,[8],1.33 (inactive)
same,Z-AUC,[8]; [12],1.12
same,Z-AUC,[8]; measured here: PEO4 Z-AUC,0.998
same,z-score,[10]; [13],0.952
same,z-score,[10]; [14],1.45
same,z-score,[10]; [15],0.901
same,"activity, negative = inhibition",[11]; parasite line A,8.19% (inactive)
same,"activity, negative = inhibition",[11]; parasite line B,12.8% (inactive)
same,Potency,3D7,inactive
same,Potency,7G8,inactive
same,Potency,AA1029,inactive
same,Potency,AS120,inactive
same,Potency,ATS189,inactive
same,Potency,ATS95,inactive
same,Potency,C2A,inactive
same,Potency,CP185,inactive
Nc1ccn([C@@H]2CS[C@H](CO)O2)c(=O)n1,Potency,[5],inactive
same,Potency,[7],inactive
same,Z-AUC,[8],-0.72 (inactive)
same,Z-AUC,[8]; [12],-0.233
same,Z-AUC,[8]; measured here: PEO4 Z-AUC,-0.547
same,z-score,[10]; [13],-0.159
same,z-score,[10]; [14],0.923
same,z-score,[10]; [15],0.391
same,"activity, negative = inhibition",[11]; parasite line A,3.35% (inactive) and 3.28% (inactive)
same,"activity, negative = inhibition",[11]; parasite line B,12% (inactive) and -4.61% (inactive)
same,Potency,3D7,inactive
same,Potency,7G8,inactive
same,Potency,AA1029,inactive
same,Potency,AS120,inactive
same,Potency,ATS189,inactive
same,Potency,ATS95,inactive
same,Potency,C2A,inactive
same,Potency,CP185,inactive
NC(=O)c1cccc2cn(-c3ccc([C@@H]4CCCNC4)cc3)nc12,Potency,[1],18.7 µM (active)
same,Potency,[2],inactive
same,Potency,[3],inactive
same,Potency,[4],inactive
same,Potency,[5],inactive
same,Potency,[6],inactive
same,Potency,[7],inactive
same,Z-AUC,[8],0.523 (inactive)
same,Z-AUC,[8]; [12],-0.0942
same,Z-AUC,[8]; measured here: PEO4 Z-AUC,0.435
Nc1cccc(-c2cc3c(Oc4cccc(O)c4)ncnc3[nH]2)c1,Potency,[9],14.8 µM (active)
same,Potency,[3],16.6 µM (active)
same,Potency,[6],7.43 µM (active)
same,Potency,[7],20.9 µM (active)
O=C(Cc1ccc(-c2ccc(OCCN3CCOCC3)cc2)cn1)NCc1ccccc1,Potency,[1],0.0264 µM (active)
same,Potency,[2],0.0332 µM (active)
same,Potency,[3],0.0264 µM (active)
same,Potency,[4],0.148 µM (active)
same,Potency,[5],0.0372 µM (active)
same,Potency,[6],0.0105 µM (active)
same,Potency,[7],0.0148 µM (active)
same,Z-AUC,[8],-0.749 (inactive)
same,Z-AUC,[8]; [12],-0.848
same,Z-AUC,[8]; measured here: PEO4 Z-AUC,-1.63
same,Potency,"[10]; TFE3-RCC UOK109 viability, active = Z-AUC below -0.8 in all three lines",0.148 µM (active)
same,z-score,[10]; [13],-1.65
same,z-score,[10]; [14],-2.5
same,z-score,[10]; [15],-1.24
